This is part of a sample that, as a whole, favours compounds with a hit. Of some 83,000 tested, about 20% had one in any assay.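 Cells were grown in 96-well plates and exposed to the test compound at a single concentration for 48 hours; results are reported as percent growth, with values below 10 considered active.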 Unmarked numbers belong to inactive results. Calls of active or inactive are those of the source.

Here are results for 13 molecules from PubChem BioAssay (NCI).

Holding throughout (assay): NCI-60 one-dose screen, 48 h (100 = growth as untreated, 0 = no growth, -100 = all killed)
Settings in all cases: 10 µM unless noted

Test [1] has as its system NCI-H23 lung.
In test [2] the test system is NCI-H226 lung.
Test [3] relates to NCI-H322M lung.
Test [4] concerns HOP-62 NSCLC.
For test [5], the system named is NCI-H460 lung.
In test [6] the test system is HOP-92 NSCLC.
In test [7] the test system is NCI-H522 lung.
Test [8] has as its system A549/ATCC NSCLC.
The test system of test [9] is 786-0 renal.
Test [10] deals with COLO 205 colon.

In the case of `CNc1nc(S(=O)c2ccc(C#N)cc2)nc2ccccc12` (stereo not given), the growth was 78.4% in [1]; 81.1% in test [2]; 99.6% in test [3]; 98.5% in [4]; 85.2% in [5]; 75% in [6]. Besides, the growth in test [7] is 50.3%; in test [8] it was 90.1%; in test [9] it was 97.5%; in [10], 91.6%.

On to `Oc1ccc(CN2CCC(N3CCCCC3)CC2)c2cccnc12`, for which the growth in [1] is 19%; in [2] it was 69.8%; in test [3] it was 31.3%; in test [4] it was 5.32% (active); in test [5] it was 9.43% (active); in test [6] it was -11.8% (active). Further, the growth in test [7] was -1.28% (active); in test [8] it was 17.4%; in test [9] it was 48.2%; in [10] it was 112%.

Turning to `C[C@@H]1CCC[C@H]1CC(N)C(=O)O` (stereo not given in full), the growth is 97.2% in test [1]; 101% in test [2]; 106% in test [3]; 107% in [4]; 102% in test [5]; 98.2% in test [6]. Besides, the growth in test [7] was 105%; in test [8], 110%; in test [9], 104%; in test [10], 116%.

Turning to `COc1ccc(/C=N/NC(=O)CCN2c3ccccc3Sc3ccccc32)cc1`, the growth in test [1] was 75.6%; in test [2], 86.5%; in test [3] it was 83.4%; in test [4] it was 75.3%; in test [5] it was 85.4%; in test [6] it was 62.7%. Besides, the growth in test [7] is 62.1%; in [8], 77.6%; in [9], 91.5%; in [10] it was 88.5%.

For `Fc1cc2c(cc1Cl)N(c1ncnc3ccc(-c4cnc5[nH]ncc5c4)cc13)CC2`, the growth was 73.3% in [1]; 49.5% in test [2]; 52.1% in [3]; 54.8% in [4]; 54.7% in test [5]; 34.5% in [6]. In addition, the growth in test [7] is 55.9%; in test [8] it was 44%; in test [9] it was 65%; in test [10] it was 79.2%.

On to `CC(C)OC(=O)c1ccc2[nH]c(O)c(C(=Nc3ccc(N(C)C(=O)CN4CCN(C)CC4)cc3)c3ccccc3)c2c1`, for which the growth in test [1] is -59.9% (active); in test [2], 20.1%; in test [3], -6.59% (active); in [4], -68.8% (active); in [5], -57.9% (active); in test [6] it was 1.36% (active). The growth in [7] was -60.6% (active); in test [8], -46.7% (active); in test [9], -92.4% (active); in [10], -59.4% (active).

On to `COc1cccc(CNc2ncnc3c2ncn3C2OC(CO)C(O)C2O)c1O` (stereo not given), for which the growth in test [1] was 7.98% (active); in [2], 31.6%; in test [3] it was 11.3%; in test [4], 1.76% (active); in test [5] it was 45.7%; in test [6], -32.7% (active). In addition, the growth in [7] was 8.65% (active); in test [8] it was 23.9%; in test [9], 7.21% (active); in test [10] it was 24.6%.

As to `OB(O)c1cccc(-c2nc3ccc4[nH]ncc4c3c3c2CCCC3)c1`, the growth in [1] is 73%; in test [2], 81.6%; in [3] it was 45%; in [4], 42.3%; in test [5] it was 32.6%; in test [6] it was 47.6%. The growth is 62.9% in test [7], 41.8% in test [8], 41.4% in [9] and 41.7% in test [10].

`Cc1oc(-c2ccc(Cl)cc2)nc1/C=C/C(=O)c1ccccc1`: the growth in [1] is 98.8%; in test [2], 88.4%; in test [3], 101%; in test [4], 110%; in test [5], 103%; in [6] it was 88.4%. Besides, the growth is 93.1% in test [7], 99.1% in test [8], 96.4% in test [9] and 114% in test [10].

Regarding `CN1CCN(c2ccc(C(=O)Nc3cccc(C#Cc4cccc5[nH]nc(N)c45)c3)cc2C(F)(F)F)CC1`, the growth in [1] was -51.9% (active); in [2] it was 15.6%; in test [3] it was -24.6% (active); in test [4], -63.7% (active); in test [5], -68.4% (active); in [6], -11.8% (active). For the same molecule, the growth in test [7] is -59.1% (active); in test [8], -67.2% (active); in [9] it was -70.4% (active); in test [10] it was -72.9% (active).

For `O=C(Cn1c(-c2ccc([N+](=O)[O-])cc2)nc2ccccc21)NNC(=O)c1cccnc1`, the growth is 83.4% in test [1]; 60.3% in test [2]; 88.6% in test [3]; 95.2% in test [4]; 76.2% in [5]; 38% in [6]. Also, the growth in test [7] is 54.7%; in test [8], 91.1%; in test [9], 93%; in test [10], 92.6%.

As for `COc1ccc(C/C(C)=C(/c2ccc(OCCN3CCCCC3)cc2)c2ccc(OC(=O)NCc3ccccc3)cc2)cc1`, the growth in test [1] was -84.6% (active); in test [2], -70% (active); in [3] it was -81.7% (active); in test [4] it was -89.2% (active); in test [5] it was -90% (active); in test [6], -92.7% (active). Also, the growth was -80.9% (active) in test [7], -93.4% (active) in test [8], -91.6% (active) in test [9] and -90.4% (active) in test [10].

Turning to `O=C1COCCN1c1ccc(Nc2nc(Cl)nc(OCc3cn(Cc4ccccc4)nn3)n2)cc1`, the growth in test [1] is 87.2%; in [2], 95.1%; in test [3], 98.2%; in [4], 87.5%; in [5], 107%; in [6], 82.5%. The growth in test [7] is 76.5%; in test [8], 95.7%; in test [9], 101%; in [10], 105%.
